# Test results: PubChem BioAssay (NCATS)
# Inconclusive results are not listed. Calls of active or inactive are those of the source. Calls follow the shape of the dose curve; as a rule, active = well fitted cell-killing curve with a large enough effect; inconclusive = small, poorly fitted or top-dose-only effect; inactive = flat fitted curve, though single readings scatter.
# Test: Cell Viability - LYMP2-015 (AID 971);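 also: 0% = DMSO only and full effect = 92 µM tetraoctylammonium bromide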
# Details: LYMP2-015 lymphoblastoid cell viability; series mostly up to 92.2 µM; activity change, negative = lower viability: at the top concentration
# In short: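 Cytotoxicity readout: decrease in intracellular ATP (CellTiter-Glo luminescence) in 2500 LYMP2-015 lymphoblastoid cells/well after 24 h compound exposure at 37 C. Concentration-response data fitted with the standard Hill equation to give AC50.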
# Also: nearly all actives have a fitted effect of over 55% in size.
row,SMILES,"activity change, negative = lower viability"
1,CC/C(C)=N/O,10.1% (inactive)
2,Nc1c(Cl)cc(Cl)cc1Cl,-17.7% (inactive)
3,Nc1ccc(Cl)cc1[N+](=O)[O-],-1.16% (inactive)
4,OC/C(Br)=C(\Br)CO,-10% (inactive)
5,CCC=O,9.1% (inactive)
6,CC(=O)OC(C)C,-16% (inactive)
7,C=CCn1c(=O)n(CC=C)c(=O)n(CC=C)c1=O,-1.57% (inactive)
8,CCCCCCCCCCCCOCC1CO1 (stereo unspecified),-9.39% (inactive)
9,CCOC(=O)C(C)C(C)=O (stereo unspecified),1.23% (inactive)
10,Oc1cccc(Nc2ccccc2)c1,-15.9% (inactive)
11,C1CCC2OC2C1 (stereo unspecified),-14.4% (inactive)
12,Nc1ccc([N+](=O)[O-])c(N)c1,-5.98% (inactive)
13,CSc1ccc(C=O)cc1,-13.2% (inactive)
14,O=C(Cl)c1ccccc1[N+](=O)[O-],-6.15% (inactive)
15,Nc1cccc([N+](=O)[O-])c1,-7.04% (inactive)
16,CCOCCOCC,-3% (inactive)
17,C=CC(=O)NC(C)C,-13.5% (inactive)
18,O=[N+]([O-])c1cccc(Cl)c1,-13.4% (inactive)
19,CCC(C)(C)C(=O)O,-4.41% (inactive)

row,SMILES,"activity change, negative = lower viability"
1,CC(C)(O)C(=O)O,-20.5% (inactive)
2,CC(=O)OCCC(C)C,0.96% (inactive)
3,CCC(C)(C)C,-1.28% (inactive)
4,CC(C)CO,-8.33% (inactive)
5,CCOc1cccc(N)c1,-44.8% (inactive)
6,O=C1OC(=O)c2cc([N+](=O)[O-])ccc21,-18.2% (inactive)
7,COC(=O)CCCC(=O)OC,3.15% (inactive)
8,NC=O,-3.69% (inactive)
9,O=C(Cl)c1cccc([N+](=O)[O-])c1,-10.1% (inactive)
10,Cc1ccc2oc(=O)ccc2c1,12.7% (inactive)
11,CC(=O)CCc1ccccc1,-11.4% (inactive)
12,C=CCCCCCCC=C,-15.2% (inactive)
13,O=C(O)CNC(=O)c1ccc(CO)o1,-2.49% (inactive)
14,Clc1ccccn1,-5.16% (inactive)
15,Nc1cc([N+](=O)[O-])ccc1C(=O)O,12% (inactive)
16,Nc1cccc(O)c1,-1.88% (inactive)
17,CCOCCO,-14.2% (inactive)
18,O=C(Cl)c1c(Cl)cccc1Cl,12.6% (inactive)
19,ICCc1ccccc1,-10.1% (inactive)

# Test: Cell Viability - LYMP2-017 (AID 972);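 also: cells exposed to compound for 24 hours at 37 °C; % is scaled to controls: 0 for no effect and ±100 for the full control effect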
# Details: LYMP2-017 lymphoblastoid cell viability; series mostly up to 92.2 µM; activity change, negative = cytotoxicity: at the top concentration
# In short: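 CellTiter-Glo luminescence (cellular ATP, 30 min RT) measured cytotoxicity after 24 hr compound treatment at 37 C. Cells were a human lymphoblastoid line, LYMP2-017, plated at 2500/well and incubated 5 hr first; concentration-response fitted with Hill equation for AC50.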
row,SMILES,"activity change, negative = cytotoxicity"
1,CC/C(C)=N/O,6.61% (inactive)
2,Nc1c(Cl)cc(Cl)cc1Cl,-8.49% (inactive)
3,Nc1ccc(Cl)cc1[N+](=O)[O-],-5.29% (inactive)
4,OC/C(Br)=C(\Br)CO,-10.8% (inactive)
5,CCC=O,4.51% (inactive)
6,CC(=O)OC(C)C,-14.1% (inactive)
7,C=CCn1c(=O)n(CC=C)c(=O)n(CC=C)c1=O,-8.77% (inactive)
8,CCCCCCCCCCCCOCC1CO1 (stereo unspecified),-4.18% (inactive)
9,CCOC(=O)C(C)C(C)=O (stereo unspecified),-9.72% (inactive)
10,Oc1cccc(Nc2ccccc2)c1,-2.95% (inactive)
11,C1CCC2OC2C1 (stereo unspecified),-6.93% (inactive)
12,Nc1ccc([N+](=O)[O-])c(N)c1,-10.8% (inactive)
13,CSc1ccc(C=O)cc1,-6.36% (inactive)
14,O=C(Cl)c1ccccc1[N+](=O)[O-],-10.8% (inactive)
15,Nc1cccc([N+](=O)[O-])c1,-5.88% (inactive)
16,CCOCCOCC,-0.715% (inactive)
17,C=CC(=O)NC(C)C,-5.05% (inactive)
18,O=[N+]([O-])c1cccc(Cl)c1,-6.82% (inactive)
19,CCC(C)(C)C(=O)O,8.68% (inactive)
20,C/C(C=O)=C/c1ccccc1,-9.62% (inactive)

row,SMILES,"activity change, negative = cytotoxicity"
1,CC(C)(O)C(=O)O,-9.26% (inactive)
2,CC(=O)OCCC(C)C,-6.43% (inactive)
3,CCC(C)(C)C,2.57% (inactive)
4,CC(C)CO,-23.2% (inactive)
5,CCOc1cccc(N)c1,-15.2% (inactive)
6,O=C1OC(=O)c2cc([N+](=O)[O-])ccc21,-14.6% (inactive)
7,COC(=O)CCCC(=O)OC,7.44% (inactive)
8,NC=O,-10% (inactive)
9,O=C(Cl)c1cccc([N+](=O)[O-])c1,-0.87% (inactive)
10,Cc1ccc2oc(=O)ccc2c1,-19.1% (inactive)
11,CC(=O)CCc1ccccc1,-12.6% (inactive)
12,C=CCCCCCCC=C,-0.854% (inactive)
13,O=C(O)CNC(=O)c1ccc(CO)o1,-7.73% (inactive)
14,Clc1ccccn1,-6.96% (inactive)
15,Nc1cc([N+](=O)[O-])ccc1C(=O)O,-11.2% (inactive)
16,Nc1cccc(O)c1,-5.31% (inactive)
17,CCOCCO,-0.623% (inactive)
18,O=C(Cl)c1c(Cl)cccc1Cl,-4.99% (inactive)
19,ICCc1ccccc1,-6.13% (inactive)

# Test: Cell Viability - LYMP2-019 (AID 973);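 also: 0% = DMSO alone and full effect = 92 µM tetraoctylammonium bromide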
# Details: LYMP2-019 lymphoblastoid cell line viability; series mostly up to 92.2 µM; activity change, negative = cytotoxicity: at the top concentration
# In short: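 AC50 values come from Hill-equation fits of luminescent intracellular ATP (CellTiter-Glo, 30 min, room temperature) following 24 h compound exposure at 37 C. Cells: LYMP2-019 lymphoblastoid line, 2500 per well, in complete culture medium.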
row,SMILES,"activity change, negative = cytotoxicity"
1,CC/C(C)=N/O,0.383% (inactive)
2,Nc1c(Cl)cc(Cl)cc1Cl,-5.37% (inactive)
3,Nc1ccc(Cl)cc1[N+](=O)[O-],-12.9% (inactive)
4,OC/C(Br)=C(\Br)CO,3.04% (inactive)
5,CCC=O,-0.727% (inactive)
6,CC(=O)OC(C)C,-6.04% (inactive)
7,C=CCn1c(=O)n(CC=C)c(=O)n(CC=C)c1=O,1.64% (inactive)
8,CCCCCCCCCCCCOCC1CO1 (stereo unspecified),-16% (inactive)
9,CCOC(=O)C(C)C(C)=O (stereo unspecified),-7.51% (inactive)
10,Oc1cccc(Nc2ccccc2)c1,-18.1% (inactive)
11,C1CCC2OC2C1 (stereo unspecified),-7.03% (inactive)
12,Nc1ccc([N+](=O)[O-])c(N)c1,-25.5% (inactive)
13,CSc1ccc(C=O)cc1,-14.5% (inactive)
14,O=C(Cl)c1ccccc1[N+](=O)[O-],-3.69% (inactive)
15,Nc1cccc([N+](=O)[O-])c1,-4.61% (inactive)
16,CCOCCOCC,-11.1% (inactive)
17,C=CC(=O)NC(C)C,-4.08% (inactive)
18,O=[N+]([O-])c1cccc(Cl)c1,-5.55% (inactive)
19,CCC(C)(C)C(=O)O,-10.6% (inactive)
20,C/C(C=O)=C/c1ccccc1,-15.3% (inactive)

row,SMILES,"activity change, negative = cytotoxicity"
1,CC(C)(O)C(=O)O,-9.49% (inactive)
2,CC(=O)OCCC(C)C,-1.74% (inactive)
3,CCC(C)(C)C,-10.8% (inactive)
4,CC(C)CO,-6.59% (inactive)
5,CCOc1cccc(N)c1,-11.9% (inactive)
6,O=C1OC(=O)c2cc([N+](=O)[O-])ccc21,-3.27% (inactive)
7,COC(=O)CCCC(=O)OC,-7.07% (inactive)
8,NC=O,8.4% (inactive)
9,O=C(Cl)c1cccc([N+](=O)[O-])c1,-9.4% (inactive)
10,Cc1ccc2oc(=O)ccc2c1,-12.5% (inactive)
11,CC(=O)CCc1ccccc1,2.25% (inactive)
12,C=CCCCCCCC=C,-12% (inactive)
13,O=C(O)CNC(=O)c1ccc(CO)o1,-6.45% (inactive)
14,Clc1ccccn1,-8.7% (inactive)
15,Nc1cc([N+](=O)[O-])ccc1C(=O)O,-2.9% (inactive)
16,Nc1cccc(O)c1,-8.77% (inactive)
17,CCOCCO,-6.21% (inactive)
18,O=C(Cl)c1c(Cl)cccc1Cl,-7.63% (inactive)
19,ICCc1ccccc1,-13.8% (inactive)
